The text below walks through data of PubChem BioAssay.

One may read the inhibition as the drop in the measured response relative to a control, in per cent.

Values joined by “and” are separate entries in the source; they are usually repeats but may differ in a detail not shown here. Identical values can stand only once. Active and inactive are the calls of the source.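 The calls were made as follows, unless noted: active = thallium flux through the channel raised or lowered by more than 3 SD from vehicle-only wells, actives on both sides; inactive = the rest.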

Test [1] is described as follows: stimulators of nuclear beta-catenin in C2C12, primary screen, imaging, WNT3A-conditioned medium, mouse C2C12, NPC library (AID 1117326; in the data active = nuclear beta-catenin stimulation mostly above about 4.2%, no sharp cut-off; inactive = mostly below about 10%). Particulars: stronger effect = higher value.
Test [2] is described as follows: stimulators of insulin release from INS-1E, primary screen, cell-based, 5 mM glucose, NPC library (AID 1117329;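 active = compound raises insulin release from rat beta cells at 5 mM glucose, no numeric limit stated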). Particulars: rat INS-1E insulin secretion, at 10 µM, stronger effect = higher value.
Test [3] is described as follows: growth inhibition of GSK3B-pretreated HCT116 cells – cell-based, CellTiter-Glo, 0.2 to 20 µM (AID 1117336;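 active = compounds lowering colon cancer cell viability after pretreatment blocking the GSK3B kinase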). Conditions: HCT116 viability after GSK3B inhibitor, at 20 µM, stronger effect = higher value. (In general: In ATP-based viability assays light output follows the ATP content of the culture.)
Test [4] in a line: inhibition of endothelial tube formation, primary screen, imaging, VEGF stimulated, CD31 staining, tube area, NPC library (AID 1117340;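 active = compound that reduces growth-factor-driven endothelial tube area in a mixed cell culture, no cutoff stated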). Particulars: VEGF-stimulated ADSC/ECFC co-culture, at 10 µM, stronger effect = higher value.
A short description of test [5]: glucagon-like peptide 1 release enhancers, primary assay, NCI-H716 cell line, NPC library (AID 1117341;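 active = compound raises GLP1 secretion from the human gut endocrine cells, with no numeric limit stated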). Particulars: NCI-H716 cells, at 10 µM, stronger effect = higher value.
A short description of test [6]: HCT116 colon cancer cell growth inhibition, primary screen, CellTiter-Glo luminescence, NPC library (AID 1117342;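 active = compounds that lower survival of HCT116 colon cancer cells in the luminescence readout, no numeric limit stated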). Conditions: at 20 µM (top of the series).
Test [7] can be described thus: CellTiter-Glo luminescent readout of SW480 viability loss, NPC library primary (AID 1117343;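 active = compounds that lower viability of the colon cancer cells in the luminescence readout, with no numeric limit stated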). Conditions: CellTiter-Glo luminescence; at 20 µM (top of the series).
Test [8] can be described thus: decreased DLD-1 cellular survival, CellTiter-Glo luminescent readout, NPC compound collection, primary HTS (AID 1117346;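 active = compounds that lower survival of DLD-1 colon cancer cells in the luminescence readout, no cutoff given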). Conditions: DLD-1 viability, CellTiter-Glo luminescence; at 20 µM (top of the series).
The target of test [9] is 6-phosphogluconate dehydrogenase, decarboxylating (Homo sapiens) (UniProt P52209). The experiment in a line: 6PGD enzyme inhibitors, primary screen, biochemical, human, recombinant enzyme, NADPH absorbance (AID 1159550;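 active = at least 20% inhibition of 6-phosphogluconate dehydrogenase activity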). Conditions: recombinant 6PGD, NADPH absorbance 341 nm; at 10 µM; stronger effect = higher value.
The nature of test [10]: sensitizers of A549 cells to miR-34 induction, primary screen, imaging, A549 dox-inducible miR-34, nuclei and caspase counts (AID 1347080;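 active = compounds whose cell count with miR-34 switched on is under 0.7 times the count with it off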). Particulars: A549 miR-34 inducible, Hoechst nuclei count, 48 h.
Test [11] in a line: survival rescue of mitochondrial mutant cells in low glucose, primary screen, MELAS cybrids, Rieske KO mouse fibroblasts, CellTiter-Glo (AID 1508586;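 active = mean z-score across replicates of 1.96 or higher in either the MELAS or the Rieske mutant cell line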;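 also: z relative to plate mean and SD of compound and empty wells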).
Test [12] concerns the target NAD(+) hydrolase SARM1 (Homo sapiens) (UniProt Q6SZW1). The experiment in a line: SARM1 TIR NADase inhibitors, cell lysate, NAD-Glo luminescence (AID 1508614;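 active = compound whose remaining NAD level is above about 45 nM, limit read from the data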;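 also: higher remaining NAD means stronger inhibition of SARM1 NADase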). Conditions: SAM-TIR HEK293T lysate NADase, at 1 µM, stronger effect = higher value.
Test [13] addresses Mitogen-activated protein kinase 7 (Homo sapiens) (UniProt Q13164). The experiment in a line: ERK5 transactivation activators in reporter cells, primary screen, cell-based, HTS (AID 1508626;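 active = luciferase signal above three times the same-plate solvent-only control wells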;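 also: luciferase driven by Gal4-ERK5 fusion binding five Gal4 sites before minimal TATA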). Particulars: HeLa Gal4-ERK5 transactivation, 18 h, at 5 µM, stronger effect = higher value.
Test [14] deals with F380Y. The experiment in a line: modulators of BK channel variants, profiling panel, selectivity assay, cell-based, U2OS BacMam, thallium flux, beta subunits (AID 1259406).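 Also: initial slope of Thallos dye fluorescence rise after thallium is added; log ratio against the mean of 0.3% DMSO vehicle wells on the same plate.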 Conditions: at 30 µM.
Test [15] has as its system F380Y/beta2Delta. The test is described as above. Conditions: at 30 µM.
For test [16], the target named is Calcium-activated potassium channel subunit alpha-1 (Homo sapiens) + Leucine-rich repeat-containing protein 26 (Homo sapiens) (UniProt Q12791+Q2I0M4). The test is described as above. Conditions: F380Y/Slo1WT/gamma1, at 30 µM.
In test [17] the test system is R275C. The description is as above. Particulars: at 30 µM.
Test [18] deals with R275C/beta1. Described as above. Particulars: at 30 µM.
For test [19], the system named is R275C/beta2Delta. The description is as above. Particulars: at 30 µM.
Setting [20] is: stronger effect = lower value, cell number ratio, induced over uninduced.
Where [21] appears, read: measured here: relative caspase fold change +Dox/-Dox.
[22] abbreviates: measured here: total cells with miR-34 induction, stronger effect = lower value.
[23] abbreviates: measured here: total cells without miR-34 induction.
The mark [24] stands for this setting: MELAS cybrid survival, CellTiter-Glo 48 h, stronger effect = higher value.
Setting [25] is: Rieske KO mouse fibroblast survival, CellTiter-Glo 72 h.

Mitogen-activated protein kinase 7 (Homo sapiens), sequence (Q13164 whole entry, looked up, the tested form may be a part): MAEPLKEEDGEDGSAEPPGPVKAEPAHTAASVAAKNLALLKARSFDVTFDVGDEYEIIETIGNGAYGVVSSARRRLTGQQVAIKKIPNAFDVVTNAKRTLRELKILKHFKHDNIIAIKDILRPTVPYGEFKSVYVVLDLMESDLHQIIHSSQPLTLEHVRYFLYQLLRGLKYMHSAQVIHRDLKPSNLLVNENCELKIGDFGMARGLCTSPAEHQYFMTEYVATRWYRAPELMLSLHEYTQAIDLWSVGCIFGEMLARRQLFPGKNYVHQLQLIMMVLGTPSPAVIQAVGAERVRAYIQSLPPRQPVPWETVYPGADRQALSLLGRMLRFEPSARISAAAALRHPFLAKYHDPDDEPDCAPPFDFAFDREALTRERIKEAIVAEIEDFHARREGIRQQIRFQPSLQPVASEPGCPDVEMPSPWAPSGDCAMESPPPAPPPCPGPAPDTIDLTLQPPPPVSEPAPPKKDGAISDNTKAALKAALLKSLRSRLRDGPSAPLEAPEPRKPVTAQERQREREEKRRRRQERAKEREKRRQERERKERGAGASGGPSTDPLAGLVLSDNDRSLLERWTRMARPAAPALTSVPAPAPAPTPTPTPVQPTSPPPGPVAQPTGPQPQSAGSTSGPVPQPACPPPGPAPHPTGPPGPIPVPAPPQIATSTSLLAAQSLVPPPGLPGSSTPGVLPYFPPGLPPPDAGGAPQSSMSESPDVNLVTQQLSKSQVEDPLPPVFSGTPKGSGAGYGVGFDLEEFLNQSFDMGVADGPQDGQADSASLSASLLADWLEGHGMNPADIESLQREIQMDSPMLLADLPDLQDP
NAD(+) hydrolase SARM1 (Homo sapiens), sequence (Q6SZW1 whole entry, looked up, the tested form may be a part): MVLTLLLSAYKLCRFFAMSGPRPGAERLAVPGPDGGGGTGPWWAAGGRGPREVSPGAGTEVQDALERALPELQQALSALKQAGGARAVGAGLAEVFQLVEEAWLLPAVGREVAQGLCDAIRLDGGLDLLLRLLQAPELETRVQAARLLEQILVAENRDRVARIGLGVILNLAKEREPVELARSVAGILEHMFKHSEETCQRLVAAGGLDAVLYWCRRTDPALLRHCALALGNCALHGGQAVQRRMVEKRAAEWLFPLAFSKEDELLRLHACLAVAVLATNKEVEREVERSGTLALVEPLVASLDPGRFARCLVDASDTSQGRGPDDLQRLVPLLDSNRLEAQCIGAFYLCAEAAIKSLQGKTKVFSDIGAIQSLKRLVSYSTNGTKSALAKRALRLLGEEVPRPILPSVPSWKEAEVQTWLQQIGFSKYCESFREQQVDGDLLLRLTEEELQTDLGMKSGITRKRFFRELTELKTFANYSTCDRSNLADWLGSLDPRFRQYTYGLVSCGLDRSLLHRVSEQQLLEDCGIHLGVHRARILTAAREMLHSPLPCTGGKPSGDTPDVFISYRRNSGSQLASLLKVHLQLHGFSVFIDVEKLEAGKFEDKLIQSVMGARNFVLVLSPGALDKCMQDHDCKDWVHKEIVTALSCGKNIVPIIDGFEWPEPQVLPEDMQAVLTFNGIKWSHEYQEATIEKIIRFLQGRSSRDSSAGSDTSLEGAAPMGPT
Calcium-activated potassium channel subunit alpha-1 (Homo sapiens) + Leucine-rich repeat-containing protein 26 (Homo sapiens), sequence (Q2I0M4 whole entry, looked up, one chain of several): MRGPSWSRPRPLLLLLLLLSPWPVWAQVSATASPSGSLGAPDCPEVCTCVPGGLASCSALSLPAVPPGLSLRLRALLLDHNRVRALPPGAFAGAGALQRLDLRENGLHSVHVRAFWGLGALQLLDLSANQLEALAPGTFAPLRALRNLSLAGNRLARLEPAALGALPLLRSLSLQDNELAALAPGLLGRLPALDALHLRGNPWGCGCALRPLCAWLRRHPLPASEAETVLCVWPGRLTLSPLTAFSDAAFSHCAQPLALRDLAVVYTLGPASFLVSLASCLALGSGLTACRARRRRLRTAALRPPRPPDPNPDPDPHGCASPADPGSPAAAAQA
6-phosphogluconate dehydrogenase, decarboxylating (Homo sapiens), sequence (P52209 whole entry, looked up): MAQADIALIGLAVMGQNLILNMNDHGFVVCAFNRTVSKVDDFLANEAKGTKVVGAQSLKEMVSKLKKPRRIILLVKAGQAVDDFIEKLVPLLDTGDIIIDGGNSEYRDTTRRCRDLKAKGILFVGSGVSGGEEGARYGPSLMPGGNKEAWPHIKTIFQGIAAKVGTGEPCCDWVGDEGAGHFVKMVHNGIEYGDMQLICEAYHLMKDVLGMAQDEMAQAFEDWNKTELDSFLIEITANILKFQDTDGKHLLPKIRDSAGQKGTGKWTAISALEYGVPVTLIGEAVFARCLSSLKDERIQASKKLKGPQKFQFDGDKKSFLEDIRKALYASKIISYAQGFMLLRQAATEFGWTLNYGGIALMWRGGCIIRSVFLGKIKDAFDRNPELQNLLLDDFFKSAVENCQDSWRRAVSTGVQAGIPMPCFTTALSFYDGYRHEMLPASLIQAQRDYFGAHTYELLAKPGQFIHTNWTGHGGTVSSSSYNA

Regarding `CC[C@H](C)C(=O)O[C@H]1C[C@H](O)C=C2C=C[C@H](C)[C@H](CC[C@@H](O)C[C@@H](O)CC(=O)O)[C@H]21`, the nuclear beta-catenin stimulation was -0.7% (inactive) in test [1] (at 10 µM) and -0.3% in test [1] (stimulation, at 2 µM). Moreover, in test [2], the insulin secretion stimulation was 0.2% (inactive). Besides, the viability decrease in [3] was -15.6% (inactive). Moreover, the tube area decrease in test [4] was 22% (inactive). Besides, the GLP1 secretion stimulation in [5] was -3.6% (inactive). Moreover, the inhibition of viability in test [6] was 12.4% (inactive). For the same compound, the viability decrease (inhibition) is 2.3% (inactive) in test [7] and 5.1% (inactive) in test [8]. In [9], the inhibition is -4.46% (inactive). Further, the fold change in test [10] (setting [20]) is 0.972 (inactive); in test [10] (setting [21]), 0.983. Also, the cell count in test [10] (setting [22]) was 9020; in test [10] (setting [23]) it was 9270. Further, the z-score in test [11] (setting [24]) is -0.583 (inactive); in test [11] (setting [25]), -1.06. Besides, the remaining NAD in [12] was 10 nM (inactive). The luciferase signal in test [13] was 36 AU (inactive). Also, the log fold change Tl+ flux in test [14] was -0.00852 (inactive); in test [15], -0.0757 (inactive); in test [16], 0.00396 (inactive); in test [17], -0.0381 (inactive); in test [18], -0.014 (inactive); in test [19] it was 0.0137 (inactive).

On to `CC(COc1ccccc1)NC(C)C(O)c1ccc(O)cc1` (configuration not stated), for which the nuclear beta-catenin stimulation in test [1] (at 10 µM) is 2.4% (inactive); in test [1] (stimulation, at 2 µM) it was -1%. For the same compound, in test [2], the insulin secretion stimulation is 3% (inactive). Besides, the viability decrease in test [3] was -3.4% (inactive). For the same compound, in test [4], the tube area decrease was 15.3% (inactive). Further, the GLP1 secretion stimulation in [5] was 2.4% (inactive). Besides, in test [6], the inhibition of viability is 18.7% (inactive). Moreover, the viability decrease (inhibition) in [7] was 42.3% (inactive); in test [8], -4.6% (inactive). The inhibition in [9] is 0.0758% (inactive). In addition, the fold change is 0.93 (inactive) and 0.88 (inactive) in [10] (setting [20]); 1.41 and 1.05 in [10] (setting [21]). For the same compound, the cell count is 10000 and 8140 in test [10] (setting [22]); 10800 and 9240 in [10] (setting [23]). Also, the z-score in test [11] (setting [24]) was 0.843 (inactive); in test [11] (setting [25]), 0.798. Also, the remaining NAD in [12] was 10 nM (inactive). In test [13], the luciferase signal is 72 AU (inactive). In addition, the log fold change Tl+ flux in test [14] is -0.000146 (inactive); in test [15], 0.0627 (inactive); in test [16], -0.0341 (inactive); in test [17] it was 0.0486 (inactive); in test [18], 0.000959 (inactive); in test [19], 0.0577 (inactive).

Regarding `C[C@]12CCC(=O)C=C1CC[C@@H]1[C@@H]2C(=O)C[C@@]2(C)[C@H]1CC[C@]2(O)C(=O)CO`, the nuclear beta-catenin stimulation is -0.9% (inactive) in [1] (at 10 µM) and 1.3% in [1] (stimulation, at 2 µM). For the same compound, in [2], the insulin secretion stimulation is -3.1% (inactive). The viability decrease in test [3] is -9.9% (inactive). The tube area decrease in [4] is 4.3% (inactive). The GLP1 secretion stimulation in [5] was -2.4% (inactive). In test [6], the inhibition of viability was 4.4% (inactive). The figures for the viability decrease (inhibition) in test [7] and in test [8] were 6.5% (inactive) and -2.6% (inactive), respectively. Further, the inhibition in test [9] was 4.09% (inactive). The fold change was 0.98 (inactive) and 0.917 (inactive) in [10] (setting [20]); 2.11 and 1.06 in test [10] (setting [21]). Moreover, the cell count in test [10] (setting [22]) was 8700 and 9320; in test [10] (setting [23]) it was 8880 and 10200. The z-score in [11] (setting [24]) was 1.14 (inactive); in test [11] (setting [25]) it was -0.104. In [12], the remaining NAD is 10 nM (inactive). Further, the luciferase signal in test [13] is 36 AU (inactive). Also, the log fold change Tl+ flux in [14] was 0.0198 (inactive); in test [15], 0.0238 (inactive); in test [16] it was 0.0148 (inactive); in [17], -0.0438 (inactive); in test [18], -0.0165 (inactive); in test [19], -0.0316 (inactive).
